From PubChem BioAssay AID1347434 (National Center for Advancing Translational Sciences (NCATS), 2020) come the findings set out here.

Each structure is given as a SMILES string. Out of some 1,200 compounds screened, about 30 (2%) were called active. Not shown: some 23% with an inconclusive outcome. This is one part of a sample in which actives are shown more often than they occur. Unmarked numbers belong to inactive results. The call rests on the fitted dose curve; in most records, active means well fitted inhibition curve with a large enough effect; inconclusive means small, poorly fitted or top-dose-only effect; inactive means flat fitted curve, though single readings scatter.
On the % scale 0 is the no-effect control and ±100 the full control effect; potency means the concentration at half of the fitted maximal effect.

The target of this experiment is Single-stranded DNA cytosine deaminase (Homo sapiens) (UniProt Q9GZX7). In words: Confirmatory qHTS assay for inhibitors of Activation Induced Cytidine Deaminase (AID): AID signals. The following applies: recombinant AID, FRET deamination/UDG coupled fluorescence, 4 h; series mostly up to 115 µM; activity, negative = inhibition: at the top concentration. The method, boiled down: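 Read 1 (AID) was measured at 540 ex/590 em after a 30 min NaOH step. The reaction was AID (1 uM, 4/3x stock) with UDG, compound at final 7.32 nM - 114 uM for 10 min, then DJC20/DJC23 substrate for 4 hr at room temperature. A UDG read at 560/665 serves as counterscreen.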
Single-stranded DNA cytosine deaminase (Homo sapiens), sequence (Q9GZX7 whole entry, looked up): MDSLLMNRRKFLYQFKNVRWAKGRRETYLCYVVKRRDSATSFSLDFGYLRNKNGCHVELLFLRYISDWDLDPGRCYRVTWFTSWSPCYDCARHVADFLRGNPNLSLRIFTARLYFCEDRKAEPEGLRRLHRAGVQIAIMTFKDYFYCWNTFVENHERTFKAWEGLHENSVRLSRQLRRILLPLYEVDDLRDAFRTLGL
As to `CCOc1ccc(CN2CCc3nc(Nc4ccc(OC)cc4OC)ncc3C2)cc1`, the “activity, negative = inhibition” value was -2.62%.
Same read-out and setting: the value for `COc1ccc(C(C)=O)cc1CSc1nc(NCCc2ccccc2)c2ccccc2n1` was -11%; that for `CCC(Sc1nc2c(sc3ccccc32)c(=O)n1CCc1ccc(OC)c(OC)c1)C(=O)N(CC)CC` (stereo not given) was -18.2%; that for `Cc1ccccc1C(=O)Nc1sc2c(c1C(=O)O)CCC(C(C)(C)C)C2` (stereo not given) was -5.24%.
Turning to `O=C(CSC1=Nc2ccccc2N=C(c2ccc(F)cc2)C1)Nc1cccc(C(F)(F)F)c1`, the “activity, negative = inhibition” value is -7.07%.
As for `Fc1ccc(Cn2c(-c3cccc(Br)c3)nc3ccccc32)cc1`, the “activity, negative = inhibition” value is -17.1%.
In the case of `N#C/C(=C\c1ccc(-c2cc(Cl)ccc2Cl)o1)C(=O)Nc1ccccc1C(=O)O`, the Potency is 28.2 µM (active).
Regarding `COc1cccc(-n2c(-c3cccc(F)c3)nc3c(cnn3-c3ccc(C)cc3)c2=O)c1`, the “activity, negative = inhibition” value was -15.5%.
Consider `CCOC(=O)C1=C(CN2CCN(c3ccccc3F)CC2)NC(=O)NC1c1ccc(Cl)cc1` (stereo not given), for which the “activity, negative = inhibition” value is -9.34%.
The same measure, in the same setting: then `CCc1ccc2c(c1)c(=O)c(S(=O)(=O)c1ccc(Cl)cc1)cn2CC`, with -7.45%.
For `COc1ccc(-n2cc(-c3ccccc3)c3c(NC4CCCC4)ncnc32)cc1`, the “activity, negative = inhibition” value was -13.8%.
Same read-out and setting: the value for `COc1cccc(CNC(=O)c2oc3c(c2C)-c2nn(Cc4cccc(Cl)c4)cc2CC3)c1OC` was 14.5%.
For `Cc1ccc(S(=O)(=O)Nc2nc3n(n2)C(c2ccccc2Cl)C=C(c2ccccc2)N3)cc1` (stereo not given), the “activity, negative = inhibition” value was -17.4%.
Same read-out and setting: the value for `COc1cc(Cl)c(C)cc1NC(=O)CSc1ncc(S(=O)(=O)c2ccc(C(C)(C)C)cc2)c(=O)[nH]1` was -18.9%.
Same read-out and setting: the value for `Cc1ccc2nc(Cl)c3cc(C(=O)N4CCCCC4C)sc3c2c1` (stereo not given) was -7.66%; that for `CCc1ccc(CNC(=O)C(CC)n2nc(C)c3c(C)n(-c4ccccc4)nc3c2=O)cc1` (stereo not given) was -18.2%.
Still for that read-out and setting: then `COC(=O)c1cc(Cl)ccc1NC(=O)CSc1ncc(S(=O)(=O)c2ccc(Br)cc2)c(=O)[nH]1`, with -7.72%.
As for `COC(=O)c1ccc(Cl)cc1NC(=O)Nc1nnc(N(C)Cc2ccccc2)s1`, the “activity, negative = inhibition” value was -11.9%.
Still for that read-out and setting: then `C=Cc1ccc(CSc2nc(-c3ccc(OC)cc3)nc3c2Cc2c(CO)cnc(C)c2O3)cc1`, with -8.87%; and `CCc1ccc(S(=O)(=O)c2cnc3ccc(OC)cc3c2N2CCCC(C)C2)cc1` (stereo not given), with -7.45%.
Still for that read-out and setting: then `CCOC(=O)CSc1nnc2n(-c3ccccc3)c(=O)c3c4c(sc3n12)CC(C(C)(C)C)CC4` (stereo not given), with -11.7%; and `COc1ccc(-n2c(-c3ccc(C)cc3)cc3c2CC(C)(C)CC3=O)c(OC)c1`, with -15.8%; and `CCOc1ccc(-c2nn(-c3ccccc3)cc2C2NC(=O)NC(C)=C2C(=O)OC(C)C)cc1C` (stereo not given), with -12.4%.
On the same count and under the same terms, then `Cc1cccc(-c2nc(CCNC(=O)COc3ccccc3)cs2)c1`, with -12.9%.
Turning to `Cc1ccccc1NC(=O)c1ccc(N(Cc2ccccc2)S(C)(=O)=O)cc1`, the “activity, negative = inhibition” value was 0.827%.
The same measure, in the same setting: the value for `Cc1ccc(C(=O)Nc2ccccc2C(=O)O)cc1S(=O)(=O)N1CCCCCC1` was -18.5%.
As to `COc1ccc(-c2nc3c(c(SCC(=O)Nc4ccc(C(=O)O)cc4)n2)Cc2ccccc2O3)cc1`, the “activity, negative = inhibition” value is 10.8%.
In the case of `CCOc1ccc(CCNC(=O)c2nc(-c3cccc(F)c3)n3c2CCCCC3)cc1OCC`, the “activity, negative = inhibition” value was -12%.
With `Cc1ccc(NC(=O)CSc2ncc(S(=O)(=O)c3ccc(C(C)C)cc3)c(=O)[nH]2)cc1C`, the Potency was 31.6 µM (active).
In the case of `O=C(Cc1ccccc1F)N1CCC(c2nc3c(nnn3Cc3cccc(Cl)c3)c(=O)[nH]2)CC1`, the “activity, negative = inhibition” value is -11.7%.
Same read-out and setting: then `Cc1ccc(C2=NN(CC(=O)NCCCN(CC(C)C)CC(C)C)C(=O)CC2)cc1`, with -12.2%; and `Cc1cccc(C(=O)Nc2sc3c(c2C(=O)O)CCCC3)c1`, with -16.9%.
Same read-out and setting: the value for `COc1ccc2c(c1)Cc1sc(NC(=O)c3cccc(C)c3)nc1-2` was -15.7%; that for `Cc1cc2c(cc3c(SCc4cccc(Cl)c4)nnc(C)n32)o1` was 0.875%.
Regarding `Cc1ccc(C)c(N2CCN(CCCNC(=O)c3cnn(-c4ccc(F)cc4)c3C3CCN(C(=O)OC(C)(C)C)CC3)CC2)c1`, the “activity, negative = inhibition” value is -1.81%.
On to `Nc1c(S(=O)(=O)O)cc(Nc2ccc(Nc3nc(Cl)nc(Nc4ccc(S(=O)(=O)O)cc4)n3)c(S(=O)(=O)O)c2)c2c1C(=O)c1ccccc1C2=O`, for which the Potency is 20 µM (active).
Take `Cc1ccc(-c2sc(C(=O)Nc3ccc(Br)cc3)cc2CC(=O)O)cc1`: the “activity, negative = inhibition” value was -3.84%.
The same measure, in the same setting: the value for `Cc1ccccc1CSc1nc2nc(C)c(Cc3ccccc3)c(C)n2n1` was -17.8%; that for `Cc1cccc(N2CCN(C(=O)Cn3ncc4c3-c3cc(C)ccc3OC4)CC2C)c1` (stereo not given) was -19%.
As to `Cc1cccc(CSc2ccc3nnc(CCNS(=O)(=O)c4ccccc4)n3n2)c1`, the “activity, negative = inhibition” value was -23.8%.
In the case of `CCCCC1CCC(CCCC(C)CCC(=O)O)CC1` (stereo not given), the Potency was 35.5 µM (active).
In the case of `COc1ccc(CNCCC(c2ccccc2)c2ccc3c(c2)OCO3)cc1` (stereo not given), the “activity, negative = inhibition” value was -14.1%.
In the case of `Cc1ccc(C)c(CN2C(=O)c3ccccc3S(=O)c3ccc(C(=O)N4CCC(C)CC4)cc32)c1` (stereo not given), the “activity, negative = inhibition” value is -10.6%.
The same measure, in the same setting: then `Nc1ccc2oc(Cc3ccc(Cl)cc3)nc2c1`, with 24.6%.
Turning to `COc1cc(/C=C(\C#N)C(=O)Nc2nnc(C(F)(F)F)s2)ccc1OCc1ccc(C(F)(F)F)cc1C(F)(F)F`, the Potency was 31.6 µM (active).
